Source: PubChem BioAssay (EPA / NIEHS)
Results filed as inconclusive are left out. Calls of active or inactive are those of the source. The calls were made as follows, unless noted: active = hit-call score of the fitted dose curve at least 0.9, where 1 is the maximum; inconclusive = response in the unintended direction; inactive = score below 0.9.

biological target: human Retinoid X Receptor beta (RXRb), RXRB (gene 6257) (UniProt P28702); test: ATG_RXRb_TRANS: Attagene TRANS-FACTORIAL HepG2 Assay for human Retinoid X Receptor beta (RXRb) (AID 2283013); settings: not given
Sequence (P28702 whole entry, looked up): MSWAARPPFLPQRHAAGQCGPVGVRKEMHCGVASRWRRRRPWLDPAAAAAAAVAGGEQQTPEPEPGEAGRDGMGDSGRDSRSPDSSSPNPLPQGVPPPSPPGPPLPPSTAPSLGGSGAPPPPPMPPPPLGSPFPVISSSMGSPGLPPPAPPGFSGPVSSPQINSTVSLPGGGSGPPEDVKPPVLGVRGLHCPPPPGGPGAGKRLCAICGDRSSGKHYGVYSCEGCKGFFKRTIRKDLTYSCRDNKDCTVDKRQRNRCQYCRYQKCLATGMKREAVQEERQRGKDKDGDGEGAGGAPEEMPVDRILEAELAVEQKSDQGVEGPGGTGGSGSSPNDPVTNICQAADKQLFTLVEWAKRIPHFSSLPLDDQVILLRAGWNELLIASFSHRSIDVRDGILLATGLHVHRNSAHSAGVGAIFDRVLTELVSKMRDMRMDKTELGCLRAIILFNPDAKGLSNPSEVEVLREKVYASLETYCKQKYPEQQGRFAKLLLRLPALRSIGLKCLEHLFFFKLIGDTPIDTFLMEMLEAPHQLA
Outline: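 Multiplexed TRANS reporter assay in HepG2; 24 h dosing; reporter mRNA by RT-PCR/CE fluorescence; gain-of-signal relative to DMSO.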

Row | Compound | outcome | AC50
1 | CC(=O)CCc1ccc(O)cc1 | inactive | 
2 | CCNC(=S)NCC | inactive | 
3 | [O-]/[N+](=N\O)c1ccccc1 | inactive | 
4 | c1ccc2c(c1)-c1ccc3ccc4cccc5cc-2c1c3c45 | inactive | 
5 | CC(=O)Oc1c(C)c(C)c2c(c1C)CC[C@@](C)(CCC[C@H](C)CCC[C@H](C)CCCC(C)C)O2 | inactive | 
6 | Cc1cc(N)n(-c2ccccc2)n1 | inactive | 
7 | COC(=O)c1cccc(C(=O)OC)c1 | inactive | 
8 | CC=CC(=O)C1=C(C)C=CCC1(C)C | inactive | 
9 | CC(C)N(c1ccccc1)C(C)C | inactive | 
10 | C1=COCCC1 | inactive | 
11 | Cc1ccccc1S | inactive | 
12 | CC(CO)c1ccccc1 (stereo unspecified) | inactive | 
13 | CC(C)=CCCC(C)=CC(=O)O | inactive | 
14 | CC(C)(C)c1ccc(S)cc1 | inactive | 
15 | CC(C)(O)CCc1ccccc1 | inactive | 
16 | NCCN1CCNCC1 |  | 25.3 µM (active)
17 | CCCCCCCCCCCCOC(C)=O | inactive | 
18 | OCCN1CCOCC1 | inactive | 
19 | c1ccc2scnc2c1 | inactive | 

biological target: human Thyroid Receptor alpha (THRa1), THRA (gene 7067) (UniProt P10827); test: ATG_THRa1_TRANS: Attagene TRANS-FACTORIAL HepG2 Assay for human Thyroid Receptor alpha (THRa1) (AID 2283014); settings: not given
Sequence (P10827 whole entry, looked up, the tested form may be a part): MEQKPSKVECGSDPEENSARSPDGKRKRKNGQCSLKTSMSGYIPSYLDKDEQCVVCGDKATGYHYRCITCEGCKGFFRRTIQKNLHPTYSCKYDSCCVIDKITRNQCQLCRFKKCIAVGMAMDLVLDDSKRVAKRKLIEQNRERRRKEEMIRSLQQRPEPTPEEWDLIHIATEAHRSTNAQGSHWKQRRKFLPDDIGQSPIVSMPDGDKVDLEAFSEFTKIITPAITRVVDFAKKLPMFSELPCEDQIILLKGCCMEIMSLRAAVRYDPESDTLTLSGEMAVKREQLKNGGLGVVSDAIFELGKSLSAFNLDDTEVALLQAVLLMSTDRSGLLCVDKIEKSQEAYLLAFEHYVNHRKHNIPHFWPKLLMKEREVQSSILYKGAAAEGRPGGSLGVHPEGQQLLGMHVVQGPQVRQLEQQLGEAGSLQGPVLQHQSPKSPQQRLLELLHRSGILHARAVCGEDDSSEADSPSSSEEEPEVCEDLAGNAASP
Outline: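 Transient HepG2 transfection, NR-Gal4 chimera driving GAL4-UAS reporters; 24 h compound exposure; total RNA, oligo(dT) RT, PCR, fluorescent primer extension, capillary electrophoresis. Upward direction vs DMSO control.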

Row | Compound | outcome
20 | CC(=O)CCc1ccc(O)cc1 | inactive
21 | CC(=O)C1C(=O)C=C(C)OC1=O (stereo unspecified) | inactive
22 | c1ccc2c(c1)-c1ccc3ccc4cccc5cc-2c1c3c45 | inactive
23 | CC(=O)Oc1c(C)c(C)c2c(c1C)CC[C@@](C)(CCC[C@H](C)CCC[C@H](C)CCCC(C)C)O2 | inactive
24 | NC(=O)c1cccnc1 | inactive
25 | CCc1cccc(O)c1 | inactive
26 | NC(=O)c1c(Cl)cccc1Cl | inactive
27 | Cc1cc(N)n(-c2ccccc2)n1 | inactive
28 | CC(=O)CC(=O)N(C)C | inactive
29 | CC(CO)c1ccccc1 (stereo unspecified) | inactive
30 | CCOC(=O)CC(C)C | inactive
31 | Nc1ccn([C@H]2CC[C@@H](CO)O2)c(=O)n1 | inactive
32 | CN(C)CCC=C1c2ccccc2CCc2ccccc21 | inactive
33 | CCO[Si](CCC#N)(OCC)OCC | inactive
34 | OCCN1CCOCC1 | inactive
35 | c1ccc2scnc2c1 | inactive

read-out: Interleukin-1 alpha (IL1a), IL1A (gene 3552); test: BSK_BE3C_IL1a: BioMAP Diversity Plus: BE3C Assay for Interleukin-1 alpha (IL1a) Biomarker Activity (AID 2283016; active = hit-call score of the fitted dose curve at least 0.9, where 1 is the maximum; inactive = score below 0.9); settings: primary human bronchial epithelial cells; actives raise or lower the signal
Outline: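 Cultures of primary human bronchial epithelial cells receive test chemical. After 24 h, IL-1a is quantified by ELISA, while parallel wells are fixed in TCA and SRB-stained for total protein. Changes in either direction are fitted relative to DMSO.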

Row | Compound | outcome
36 | c1ccc2c(c1)-c1ccc3ccc4cccc5cc-2c1c3c45 | inactive
37 | NC(=O)c1c(Cl)cccc1Cl | inactive
38 | CC=CC(=O)C1=C(C)C=CCC1(C)C | inactive
39 | O=C1OC2(c3ccc(O)cc3Oc3cc(O)ccc32)c2ccccc21 | inactive
40 | OCCN1CCOCC1 | inactive

read-out: Monocyte Chemoattractant Protein-1 (MCP1), CCL2 (gene 6347); test: BSK_3C_MCP1: BioMAP Diversity Plus: 3C Assay for Monocyte Chemoattractant Protein-1 (MCP1) Biomarker Activity (AID 2283017; active = hit-call score of the fitted dose curve at least 0.9, where 1 is the maximum; inactive = score below 0.9); settings: primary human endothelial cells (HUVEC); actives raise or lower the signal
Outline: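 HUVEC, 3C system; 24 h chemical exposure; MCP-1 by ELISA; bidirectional curve fit vs DMSO baseline.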

Row | Compound | outcome
41 | c1ccc2c(c1)-c1ccc3ccc4cccc5cc-2c1c3c45 | inactive
42 | NC(=O)c1c(Cl)cccc1Cl | inactive
43 | CC=CC(=O)C1=C(C)C=CCC1(C)C | inactive
44 | O=C1OC2(c3ccc(O)cc3Oc3cc(O)ccc32)c2ccccc21 | inactive
45 | OCCN1CCOCC1 | inactive

read-out: Monocyte Chemoattractant Protein-1 (MCP1), CCL2 (gene 6347); test: BSK_4H_MCP1: BioMAP Diversity Plus: 4H Assay for Monocyte Chemoattractant Protein-1 (MCP1) Biomarker Activity (AID 2283018; active = hit-call score of the fitted dose curve at least 0.9, where 1 is the maximum; inactive = score below 0.9); settings: primary human endothelial cells (HUVEC); actives raise or lower the signal
Outline: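 Readout: MCP-1 ELISA on compound-treated HUVEC, sampled 24 h post-dosing. Baseline and negative control DMSO; bidirectional fit. Overt toxicity checked alongside by sulforhodamine B protein staining at time of biomarker measurement.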

Row | Compound | outcome
46 | c1ccc2c(c1)-c1ccc3ccc4cccc5cc-2c1c3c45 | inactive
47 | NC(=O)c1c(Cl)cccc1Cl | inactive
48 | CC=CC(=O)C1=C(C)C=CCC1(C)C | inactive
49 | O=C1OC2(c3ccc(O)cc3Oc3cc(O)ccc32)c2ccccc21 | inactive
50 | OCCN1CCOCC1 | inactive

read-out: Human Leukocyte Antigen - DR isotype (HLADR), HLA-DRA (gene 3122); test: BSK_3C_HLADR: BioMAP Diversity Plus: 3C Assay for Human Leukocyte Antigen - DR isotype (HLADR) Biomarker Activity (AID 2283019; active = hit-call score of the fitted dose curve at least 0.9, where 1 is the maximum; inactive = score below 0.9;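 as to outcome: ELISA of cell-surface HLA-DR on HUVEC 24 h after dosing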); settings: primary human endothelial cells (HUVEC); actives raise or lower the signal
Outline: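 HUVEC, 3C stimulation, 24 h post-dose; HLA-DR by ELISA; bidirectional curve fit vs DMSO baseline; gain or loss of signal scored.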

Row | Compound | AC50 | outcome
51 | c1ccc2c(c1)-c1ccc3ccc4cccc5cc-2c1c3c45 | 0.621 µM (active) | 
52 | NC(=O)c1c(Cl)cccc1Cl |  | inactive
53 | CC=CC(=O)C1=C(C)C=CCC1(C)C |  | inactive
54 | O=C1OC2(c3ccc(O)cc3Oc3cc(O)ccc32)c2ccccc21 | 20 µM (active) | 
55 | OCCN1CCOCC1 |  | inactive

read-out: Interleukin-8 (IL8), CXCL8 (gene 3576); test: BSK_3C_IL8: BioMAP Diversity Plus: 3C Assay for Interleukin-8 (IL8) Biomarker Activity (AID 2283020; active = hit-call score of the fitted dose curve at least 0.9, where 1 is the maximum; inactive = score below 0.9); settings: primary human endothelial cells (HUVEC); actives raise or lower the signal
Outline: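 Human vascular endothelial cells (umbilical vein) in the 3C system; IL-8 level detected by ELISA at 24 h post-dose, with DMSO as baseline.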

Row | Compound | outcome | AC50
56 | c1ccc2c(c1)-c1ccc3ccc4cccc5cc-2c1c3c45 | inactive | 
57 | NC(=O)c1c(Cl)cccc1Cl | inactive | 
58 | CC=CC(=O)C1=C(C)C=CCC1(C)C | inactive | 
59 | O=C1OC2(c3ccc(O)cc3Oc3cc(O)ccc32)c2ccccc21 |  | 20 µM (active)
60 | OCCN1CCOCC1 | inactive | 

biological target: human Vitamin D Receptor (VDR), VDR (gene 7421) (UniProt P11473); test: ATG_VDR_TRANS: Attagene TRANS-FACTORIAL HepG2 Assay for human Vitamin D Receptor (VDR) (AID 2283022); settings: not given
Sequence (P11473 whole entry, looked up, the tested form may be a part): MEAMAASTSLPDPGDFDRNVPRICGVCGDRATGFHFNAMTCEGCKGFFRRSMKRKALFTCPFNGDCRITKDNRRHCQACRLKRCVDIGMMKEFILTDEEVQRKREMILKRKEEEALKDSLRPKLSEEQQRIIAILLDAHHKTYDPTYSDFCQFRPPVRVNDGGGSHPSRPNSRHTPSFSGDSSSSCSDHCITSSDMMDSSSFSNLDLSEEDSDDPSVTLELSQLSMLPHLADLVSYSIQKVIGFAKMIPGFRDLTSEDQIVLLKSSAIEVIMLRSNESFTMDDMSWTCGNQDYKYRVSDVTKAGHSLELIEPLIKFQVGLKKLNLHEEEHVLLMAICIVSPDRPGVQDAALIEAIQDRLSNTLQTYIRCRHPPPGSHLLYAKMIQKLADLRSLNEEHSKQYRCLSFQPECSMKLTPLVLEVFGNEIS
Outline: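 RT-PCR/capillary electrophoresis read-out of reporter mRNA induction in transiently transfected HepG2; 24 h dosing; chimeric NR-Gal4 (TRANS format); gain-of-signal fit against DMSO baseline.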

Row | Compound | outcome
61 | c1coc(CNc2ncnc3nc[nH]c23)c1 | inactive
62 | CC(=O)CCc1ccc(O)cc1 | inactive
63 | CC(=O)C1C(=O)C=C(C)OC1=O (stereo unspecified) | inactive
64 | CCNC(=S)NCC | inactive
65 | c1ccc2c(c1)-c1ccc3ccc4cccc5cc-2c1c3c45 | inactive
66 | CC(=O)Oc1c(C)c(C)c2c(c1C)CC[C@@](C)(CCC[C@H](C)CCC[C@H](C)CCCC(C)C)O2 | inactive
67 | NC(=O)c1cccnc1 | inactive
68 | CCc1cccc(O)c1 | inactive
69 | Cc1ccc(C(C)(C)O)cc1 | inactive
70 | Cc1cc(N)n(-c2ccccc2)n1 | inactive
71 | Nc1cc([N+](=O)[O-])ccc1C(=O)O | inactive
72 | CCCC1CCOC(C)S1 (stereo unspecified) | inactive
73 | O=C1OC2(c3ccc(O)cc3Oc3cc(O)ccc32)c2ccccc21 | inactive
74 | C=CC(C)CCCC(C)(C)O (stereo unspecified) | inactive
75 | CC(C)N(c1ccccc1)C(C)C | inactive
76 | CC(=O)CC(=O)N(C)C | inactive
77 | Cc1ccccc1S | inactive
78 | CCOC(=O)CC(C)C | inactive
79 | O=C1OCc2ccccc21 | inactive
80 | CC(C)(C)c1ccc(S)cc1 | inactive
81 | CN(C)CCC=C1c2ccccc2CCc2ccccc21 | inactive

read-out: not listed separately; test: BSK_3C_SRB: Viability Assessment in the BioMAP Diversity Plus: 3C Assay (AID 2283023; active = hit-call score of the fitted dose curve at least 0.9, where 1 is the maximum; inactive = score below 0.9;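 also: cells read 24 h after compound dosing; fitted both ways against DMSO so a hit may be signal rise or drop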); settings: primary human endothelial cells (HUVEC)
Outline: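 HUVEC, 24 h post-dose; 10% TCA fix, 0.1% SRB stain, A560 nm. Bidirectional curve fit vs DMSO negative control.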

Row | Compound | outcome
82 | c1ccc2c(c1)-c1ccc3ccc4cccc5cc-2c1c3c45 | inactive
83 | NC(=O)c1c(Cl)cccc1Cl | inactive
84 | CC=CC(=O)C1=C(C)C=CCC1(C)C | inactive
85 | O=C1OC2(c3ccc(O)cc3Oc3cc(O)ccc32)c2ccccc21 | inactive
86 | OCCN1CCOCC1 | inactive
